# Measurements: PubChem BioAssay AID1159580 (chemical genetic matrix, 2015)
# Out of some 5,500 compounds screened, about 2,000 (36%) were called active. Roughly 18% stayed inconclusive and do not appear here. This is one part of the list. Unmarked numbers belong to inactive results. No stated cut-off is given here; in the data, active means normalized growth mostly below about 0.91 (no sharp cut-off); inconclusive means no clear call, values can overlap the other calls; inactive means mostly above about 0.92.
# Assay: chemical genetic growth profiling, strain panel (AID 1159580);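 further: tested at 20 µM; growth read once vehicle control cultures reached saturation at 30 °C; 1 = growth at the plate median or of vehicle wells; lower values mean less growth of the strain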
# Settings: S. cerevisiae deletion strains, growth OD
# [1] = locus YBL105C, strain PKC1, active compounds read low
# [2] = locus YBR135W, strain CKS1, active compounds read low
# [3] = locus YBR136W, strain MEC1, active compounds read low
# [4] = locus YDL017W, strain CDC7, active compounds read low
# [5] = locus YDL108W, strain KIN28, active compounds read low
# [6] = locus YDL214C, strain PRR2, active compounds read low
# [7] = locus YDR052C, strain DBF4, active compounds read low
# [8] = locus YDR226W, strain ADK1, active compounds read low
# [9] = locus YDR477W, strain SNF1, active compounds read low
# [10] = locus YER123W, strain YCK3, active compounds read low
# [11] = locus YER133W, strain GLC7, active compounds read low
# [12] = locus YFL029C, strain CAK1, active compounds read low
# [13] = locus YFR003C, strain YPI1, active compounds read low
# [14] = locus YFR019W, strain FAB1, active compounds read low
# [15] = locus YFR028C, strain CDC14, active compounds read low
# [16] = locus YGR040W, strain KSS1, active compounds read low
# [17] = locus YGR052W, strain FMP48, active compounds read low
# [18] = locus YGR092W, strain DBF2, active compounds read low
# [19] = locus YHR030C, strain SLT2, active compounds read low
# [20] = locus YHR079C, strain IRE1, active compounds read low
# [21] = locus YHR082C, strain KSP1, active compounds read low
# [22] = locus YHR205W, strain SCH9, active compounds read low
# [23] = locus YIL147C, strain SLN1, active compounds read low
# [24] = locus YJL095W, strain BCK1, active compounds read low
# [25] = locus YJL157C, strain FAR1, active compounds read low
# [26] = locus YJR016C, strain ILV3, active compounds read low
# [27] = locus YJR066W, strain TOR1 (second series), active compounds read low
# [28] = locus YJR066W, strain TOR1, active compounds read low
# [29] = locus YKL048C, strain ELM1, active compounds read low
# [30] = locus YKL067W, strain YNK1, active compounds read low
# [31] = locus YKL101W, strain HSL1, active compounds read low
# [32] = locus YLR113W, strain HOG1, active compounds read low
# [33] = locus YLR133W, strain CKI1, active compounds read low
# [34] = locus YLR403W, strain SFP1, active compounds read low
# [35] = locus YML070W, strain DAK1, active compounds read low
# [36] = locus YMR205C, strain PFK2 (second series), active compounds read low
# [37] = locus YNL006W, strain LST8, active compounds read low
# [38] = locus YNL020C, strain ARK1, active compounds read low
# [39] = locus YNL161W, strain CBK1, active compounds read low
# [40] = locus YNL183C, strain NPR1, active compounds read low
# [41] = locus YNL222W, strain SSU72, active compounds read low
# [42] = locus YNL307C, strain MCK1 (second series), active compounds read low
# [43] = locus YOL136C, strain PFK27, active compounds read low
# [44] = locus YOR061W, strain CKA2, active compounds read low
# [45] = locus YOR119C, strain RIO1, active compounds read low
# [46] = locus YOR231W, strain MKK1, active compounds read low
# [47] = locus YOR329C, strain SCD5, active compounds read low
# [48] = locus YPL031C, strain PHO85, active compounds read low
# [49] = locus YPL153C, strain RAD53, active compounds read low
# [50] = locus YPL204W, strain HRR25, active compounds read low
# [51] = locus YPL209C, strain IPL1, active compounds read low
# [52] = locus YPL256C, strain CLN2, active compounds read low
# [53] = locus YPR025C, strain CCL1, active compounds read low
# [54] = locus YPR111W, strain DBF20, active compounds read low
# [55] = strain NNK1, active compounds read low
structure (smiles),measurement,setting,value
Clc1cccc(Nc2ncc(-c3ccc4c(c3)OCCCO4)s2)c1,normalized growth,"locus YAR019C, strain CDC15, active compounds read low",0.978
same,normalized growth,[1],0.989
same,normalized growth,[2],0.981
same,normalized growth,[3],0.98
same,normalized growth,"locus YBR160W, strain CDC28, active compounds read low",0.983
same,normalized growth,[4],0.988
same,normalized growth,"locus YDL028C, strain MPS1, active compounds read low",0.956
same,normalized growth,"locus YDL101C, strain DUN1, active compounds read low",1
same,normalized growth,[5],0.978
same,normalized growth,"locus YDL132W, strain cdc53, active compounds read low",0.986
same,normalized growth,[6],0.893
same,normalized growth,[7],0.986
same,normalized growth,"locus YDR054C, strain cdc34, active compounds read low",0.989
same,normalized growth,[8],0.988
same,normalized growth,[9],0.909
same,normalized growth,[10],0.864
same,normalized growth,[11],0.892
same,normalized growth,"locus YFL009W, strain cdc4, active compounds read low",0.99
same,normalized growth,[12],0.977
same,normalized growth,[13],0.985
same,normalized growth,[14],0.898
same,normalized growth,[15],0.963
same,normalized growth,[16],0.905
same,normalized growth,[17],0.862
same,normalized growth,[18],0.88
same,normalized growth,[19],0.67 (active)
same,normalized growth,[20],0.663
same,normalized growth,[21],0.951
same,normalized growth,[22],0.824
same,normalized growth,[23],0.973
same,normalized growth,[24],0.731
same,normalized growth,"locus YJL128C, strain PBS2, active compounds read low",0.951
same,normalized growth,[25],0.894
same,normalized growth,[26],0.994
same,normalized growth,[27],0.902
same,normalized growth,[28],0.95
same,normalized growth,[29],0.965
same,normalized growth,[30],0.927
same,normalized growth,[31],0.923
same,normalized growth,"locus YKL193C, strain SDS22, active compounds read low",0.985
same,normalized growth,"locus YKL203C, strain TOR2, active compounds read low",1.01
same,normalized growth,[32],0.682 (active)
same,normalized growth,[33],0.866
same,normalized growth,[34],0.881
same,normalized growth,[35],0.872
same,normalized growth,"locus YMR001C, strain CDC5, active compounds read low",0.984
same,normalized growth,[36],0.894
same,normalized growth,"locus YMR277W, strain FCP1, active compounds read low",0.968
same,normalized growth,[37],0.995
same,normalized growth,[38],0.86
same,normalized growth,[39],0.982
same,normalized growth,[40],0.799
same,normalized growth,"locus YNL207W, strain RIO2, active compounds read low",0.987
same,normalized growth,[41],0.98
same,normalized growth,[42],0.864
same,normalized growth,"locus YOL078W, strain AVO1, active compounds read low",0.972
same,normalized growth,[43],0.873
same,normalized growth,[44],0.86
same,normalized growth,[45],0.953
same,normalized growth,[46],0.759
same,normalized growth,[47],0.984
same,normalized growth,[48],0.889
same,normalized growth,[49],0.872
same,normalized growth,[50],0.86
same,normalized growth,[51],0.983
same,normalized growth,[52],0.717 (active)
same,normalized growth,[53],0.968
same,normalized growth,"locus YPR106W, strain ISR1, active compounds read low",0.971
same,normalized growth,[54],0.959
same,normalized growth,[55],0.974
same,normalized growth,"strain TSCII, active compounds read low",0.971
Clc1ccc(-c2cnc(Nc3cc(Cl)cc(Cl)c3)s2)cc1,normalized growth,[1],0.63 (active)
same,normalized growth,[2],0.869 (active)
same,normalized growth,[3],0.956
same,normalized growth,[4],0.972
same,normalized growth,[5],0.972
same,normalized growth,[6],0.134 (active)
same,normalized growth,[7],0.965
same,normalized growth,[8],0.964
same,normalized growth,[9],0.119 (active)
same,normalized growth,[10],0.158 (active)
same,normalized growth,[11],0.12 (active)
same,normalized growth,[12],0.514 (active)
same,normalized growth,[13],0.97
same,normalized growth,[14],0.175 (active)
same,normalized growth,[15],0.966
same,normalized growth,[16],0.142 (active)
same,normalized growth,[17],0.132 (active)
same,normalized growth,[18],0.148 (active)
same,normalized growth,[19],0.117 (active)
same,normalized growth,[20],0.204 (active)
same,normalized growth,[21],0.126 (active)
same,normalized growth,[22],0.0742 (active)
same,normalized growth,[23],0.961
same,normalized growth,[24],0.16 (active)
same,normalized growth,[25],0.149 (active)
same,normalized growth,[26],0.791 (active)
same,normalized growth,[27],0.116 (active)
same,normalized growth,[28],0.109 (active)
same,normalized growth,[29],0.215 (active)
same,normalized growth,[30],0.164 (active)
same,normalized growth,[31],0.174 (active)
same,normalized growth,[32],0.163 (active)
same,normalized growth,[33],0.117 (active)
same,normalized growth,[34],0.0226 (active)
same,normalized growth,[35],0.166 (active)
same,normalized growth,[36],0.16 (active)
same,normalized growth,[37],0.679 (active)
same,normalized growth,[38],0.133 (active)
same,normalized growth,[39],0.529 (active)
same,normalized growth,[40],0.136 (active)
same,normalized growth,[41],0.608 (active)
same,normalized growth,[42],0.225 (active)
same,normalized growth,[43],0.147 (active)
same,normalized growth,[44],0.135 (active)
same,normalized growth,[45],0.46 (active)
same,normalized growth,[46],0.229 (active)
same,normalized growth,[47],0.781 (active)
same,normalized growth,[48],0.148 (active)
same,normalized growth,[49],0.136 (active)
same,normalized growth,[50],0.13 (active)
same,normalized growth,[51],0.625 (active)
same,normalized growth,[52],0.196 (active)
same,normalized growth,[53],0.927
same,normalized growth,[54],0.674 (active)
same,normalized growth,[55],0.967
CN/C(=C\[N+](=O)[O-])NCCSCc1csc(CN(C)C)n1,normalized growth,[19],1.05
same,normalized growth,[20],1.04
same,normalized growth,[24],1.06
same,normalized growth,[28],0.927
same,normalized growth,[32],1.06
same,normalized growth,[40],0.996
same,normalized growth,[46],1.07
same,normalized growth,[52],1.08
